# Test results: PubChem BioAssay AID1730 (National Center for Advancing Translational Sciences (NCATS), 2009)
# Records with an inconclusive call do not appear. Unmarked numbers belong to inactive results. Activity calls are given as the source filed them. The call rests on the fitted dose curve; in most records, active means well fitted inhibition curve with a large enough effect; inconclusive means small, poorly fitted or top-dose-only effect; inactive means no such curve, though single readings can be large or run the other way.
# Assay: Counterscreen Assay for Inhibitors of the ERK Signaling Pathway using a Homogeneous Screening Assay
# Settings: AlphaScreen bead counterscreen in cell lysate, 5 h; series mostly up to 45.6 µM; activity change, negative = inhibition: at the top concentration
# Description: qHTS Assay for Inhibitors of the ERK Signaling Pathway using a Homogeneous Screening Assay
# NIH Chemical Genomics Center [NCGC]
# NIH Molecular Libraries Screening Centers Network [MLSCN]
# Assay Submitter (PI): Dr. Wei Zheng, NCGC/NIH
# The Ras/extracellular-signal-regulated kinase (ERK) mitogen activated protein (MAP) kinase signaling pathway (ERK1/2 cascade) plays is a key role in transmitting signals from the cell surface to the nucleus (Nishida and Gotoh 1993; Chang and Karin, 2001). The cascade is initiated by the small G-protein Ras, which recruits Raf […], where activation occurs. Alternatively, this pathway can be activated by elevating intracellular cAMP.
# Activation of the ERK pathway is essential in increased cell division and cell survival. Sustained and constitutive activation of the ERK pathway, however, has been linked to uncontrolled cell proliferation, increased cell survival, and tumor progression. Thus, the ERK has been as an attractive target for cancer chemotherapy in the past few years (Sebolt-Leopold and Herrera, 2004). Given its physiological and pathological importance, assessment of ERK phosphorylation has been broadly performed in both basic research and drug discovery. Most assays for the measurement of ERK phosphorylation use the antibody-based detection methods, such as western blot and ELISA. These assays require multiple reagent additions with cell wash steps and are not suitable for high-throughput screening.
# The current cell-based ERK phosphorylation assay was performed using AlphaScreen platform. AlphaScreen is a two bead-based proximity-dependent chemical energy transfer luminescent assay platform. The assay reagents (ERK SureFire(TM) kit) were supplied from TGR BioSciences (Australia). In the presence of specific antibodies, phosphorylated ERK will bring "donor" and "acceptor" beads to a proximity range (<200 nm), and subsequently lead a chemical luminescent reaction upon exciting donor beads with 680 nm laser. To exclude the assay-related false positives, we used a biotinylated rabbit IgG to perform a counter-screen. The biotinylated antibody mimics the phosphorylated ERK1/2 for bringing streptavidin coated beads and protein-A coated beads to a proximity range for the AlphaScreen detection.
# NCGC Assay Protocol Summary:
# Biotinylated rabbit IgG was used to perform a counter-screen in the context of an AlphaScreen assay kit provided by PerkinElmer. Data were normalized to the controls for basal activity (DMSO only) and 100% activation (25 nM IgG). AC50 values were determined from concentration-response data modeled with the standard Hill equation.
# (1) Seed 4 ul/well of resuspended frozen HEK293 cells containing 2000 cells in white 1536-well plates for overnight with 1% FBS at 37C under a humidified atmosphere containing 5% CO2 and 95% air.
# (2) Add 23 nL compounds in DMSO solution. The final titration was 0.6 nM to 46 uM.
# (3) Incubate at 37C for 30 min.
# (4) Dispense 0.5uL vasopressin (25 nM in final)
# (5) Incubate at 37C for 5 min.
# (6) Dispense 0.5uL of 1:2 diluted 5x lysis buffer.
# (7) Incubate at 37C for 10 min.
# (8) Dispense 1.5uL of mixture of activation buffer and reaction buffer with AlphaScreen beads (streptavidin donor beads and protein-A acceptor beads, 10 ng/well for each).
# (9) Incubate at room temperature for 5 hr.
# (10) Detect the assay plate in an EnVision plate reader (PerkinElmer) using the AlphaScreen detection mode.
# Keywords: ERK, MEK, type-1 vasopressin receptors, homogenous, cell-based kinase assay, MLSMR, MLSCN, NIH Roadmap, qHTS and NCGC
Compound,"activity change, negative = inhibition",Potency
COc1ccc(C(=O)c2ccc(Cl)c([N+](=O)[O-])c2)cc1,-22.8%,–
Fc1ccc(Nc2ncnc3sc4c(c23)CCC4)cc1,-3.12%,–
c1ccc(Nc2ncnc3ccc(-c4cccnc4)cc23)cc1,-11.4%,–
CC(C)Cn1c(N)c(C(=O)CSc2ccc3c(c2)OCCO3)c(=O)n(C)c1=O,16.2% [at 57.5 µM],–
N#CC(C#N)=c1ccc2c(c1)N1C3=C(CCCC3)CC3CCCCC31N=2 (stereo not given),–,4.47 µM (active)
CCCCOc1cc(CC2CNC(=O)N2)ccc1OC (stereo not given),–,inactive
COc1ccc(-c2ccc(SCC(=O)N3CCCC3)nn2)cc1OC,-11.4% [at 57.5 µM],–
Cc1noc(NS(=O)(=O)c2ccc(NC(=O)COc3ccc(Cl)cc3Cl)cc2)c1C,-16% [at 57.5 µM],–
COc1ccc(CC(=O)Nc2cccc(-c3nnc(-c4ccc(C)cc4)o3)c2)cc1OC,16.5% [at 57.5 µM],–
Fc1cccc(Nc2ncnc3sc4c(c23)CCC4)c1,-7.2%,–
CN(C)CCCn1cc(C2=C(c3c[nH]c4ccccc34)C(=O)NC2=O)c2ccccc21,–,35.5 µM (active)
Cc1ccc(Nc2ncnc3sc(C)c(C)c23)cc1C,-15.2%,–
c1ccc(Oc2nc(NCc3ccco3)nc(NCc3ccco3)n2)cc1,-16.5% [at 57.5 µM],–
Fc1ccc(Nc2ncnc3sc4c(c23)CCC4)cc1F,-2.34%,–
c1ccc(Nc2ncnc3sc4c(c23)CCC4)cc1,-12.1%,–
c1ccc(-c2csc(-c3nc4ccccc4[nH]3)n2)cc1,-18.4% [at 57.5 µM],–
O=C(Nc1nccs1)c1cc2sccc2n1Cc1ccc(F)cc1,7.37% [at 57.5 µM],–
Cc1nc2ccccc2nc(=O)c1NNc1ccccc1,-26.2%,–
CC(/C=C/c1ccccc1)=N\Nc1ccccc1[N+](=O)[O-],–,3.16 µM (active)
C/C(=N\Nc1nnc(-c2ccccc2)c(-c2ccccc2)n1)c1cccc([N+](=O)[O-])c1,-10%,–

Compound,"activity change, negative = inhibition",Potency
CCCNc1ncnc2sc(C)c(C)c12,-22.1%,–
COc1cc2ncnc(Nc3cccc(Cl)c3)c2cc1OC,–,inactive
CCOC(=O)Cc1csc(NC(=O)CSc2ncnc3c2cnn3-c2ccc(OC)cc2)n1,-15.9% [at 57.5 µM],–
O=C1c2ccc(O)c(O)c2C(=O)c2c(O)ccc(O)c21,–,4.47 µM (active)
CCCCC[C@H](O)C=C[C@H]1[C@H](O)CC(=O)[C@H]1CCCCCCC(=O)O,-32.4% [at 57.5 µM],–
Cc1nc2ccccc2c2oc(C(=O)N3CCc4ccccc4C3)cc12,-25.7% [at 57.5 µM],–
O=C1c2ccccc2C(=O)c2c1cccc2N1CCCC1,–,10 µM (active)
COc1ccc(C2=Nn3c(nnc3-c3ccccc3OC)SC2)cc1OC,7.65% [at 57.5 µM],–
Cn1c(=O)cc(Nc2ccccc2)c2c(=O)n(-c3ccccc3)c(=O)n(-c3ccccc3)c21,-33.4%,–
COC(=O)Cc1c(C)c2ccc(OC(=O)c3ccco3)cc2oc1=O,-7.84% [at 57.5 µM],–
CC(=O)N1CCC(=NNc2nc3ccccc3s2)CC1,-11.1%,–
CCOC(=O)c1ccc(NC(=O)c2ccc(C)c(S(=O)(=O)N3CCOCC3)c2)cc1,-20.2% [at 57.5 µM],–
CNc1cccc2c1C(=O)c1ccccc1C2=O,–,5.01 µM (active)
COc1ccc(-c2n(CC(=O)OC3CC(C)CCC3C(C)C)c3ccccc3[n+]2C)cc1 (stereo not given),-15%,–
COc1ccc(C(=O)OC(COc2ccccc2)Cn2ccnc2)cc1 (stereo not given),-26.4%,–
O=C(c1cccs1)c1no[n+]([O-])c1C(=O)c1cccs1,10.5% [at 57.5 µM],–
CC1(C)OC(c2ccccc2)=C/C(=C/C=C2C(=O)c3ccccc3C2=O)O1,–,2.24 µM (active)
CS(=O)(=O)CCNCc1nc(-c2ccc3ncnc(Nc4ccc(OCc5cccc(F)c5)c(Cl)c4)c3c2)cs1,-9.75%,–
Nc1nc2c3ccccc3nc(C3CC3)n2n1,-17.4% [at 57.5 µM],–
COc1cc(C(=O)Nc2nc(-c3cccs3)cs2)cc(OC)c1OC,-25.6% [at 57.5 µM],–
